Shiga toxin inh – Shiga toxin inhibition; Vero cells, Shiga toxin protein synthesis inhibition reporter; inhibition, % at 38.7 µM; hit rate 9.2% among 290,000; in the data active = inhibition mostly above about 28%, no sharp cut-off; inactive = mostly below about 43%; also: 0% is about no effect
Pf growth 96h – P. falciparum growth inhibition at 96 hours; P. falciparum luciferase reporter growth, 96 h; Potency, µM (top dose mostly 28.7 µM), for the others: at the highest dose activity change, negative = inhibition, most hits filed as inhibitors; hit rate 6.9% among 320,000; also: potency is read from the fitted curve at half-maximal effect; % is scaled to controls: 0 for no effect and ±100 for the full control effect
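Plates of compound plus infected erythrocytes (2% hematocrit, 0.05% parasitemia final) incubate 96 hours, 37 C, 5% CO2. Detection reagent added; reduced luminescence from the parasites' luciferase reporter flags inhibition.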
Pf growth 48h – P. falciparum growth inhibition at 48 hours (one generation) | Potency, µM (doses to about 28.7 µM), inactives show at the highest dose activity change, negative = inhibition, hits mostly inhibitors | hit rate 5.9% among 310,000 | P. falciparum luciferase growth in erythrocytes, 48 h; also: potency is read from the fitted curve at half-maximal effect; % is scaled to controls: 0 for no effect and ±100 for the full control effect
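Read-out is firefly luciferase luminescence from an integrated reporter in P. falciparum, so falling signal marks reduced parasite growth. Infected erythrocytes were at 2% hematocrit and 0.1% parasitemia (final) in Albumax-supplemented RPMI 1640.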
CHX counter – counter-screen hit for Shiga toxin inhibitors, cycloheximide; max response, %; hit rate 12% among 300,000; AID 2314; cell reporter, cycloheximide protein synthesis inhibition counterscreen; in the data active = max response mostly above about 13%, no sharp cut-off; inactive = mostly below about 14%; also: read at 38.3 µM for the half of the compounds with a filed dose; 0% is about no effect
NS1 inh – inhibitors of influenza NS1 protein function | hit rate 0.4% among 270,000 | Potency, µM (doses to about 46.1 µM), without a hit: at the top dose activity, positive = more growth; calls by dose curve; also: potency is read from the fitted curve at half-maximal effect; actives are rising curves; nearly all actives have a fitted effect of over 50% in size
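S. cerevisiae expressing influenza A NS1, grown in glucose, washed, then diluted 1:100 into pH 6.0 -URA galactose medium with 23 nl compound. Growth recovery read as OD600; NS1-free strain serves as control.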
An asterisk follows results filed as active; u = inconclusive; x = not tested or not shown; [ ] = another dose, or the depositor's remark. An excerpt weighted towards active compounds, which were near 21% of everything screened. Unless noted, calls follow the shape of the dose curve; as a rule, active = well fitted inhibition curve with a large enough effect; inconclusive = small, poorly fitted or top-dose-only effect, or another doubt; inactive = no such curve, though single readings can be large or run the other way.

SMILES | Shiga toxin inh | Pf growth 96h | Pf growth 48h | CHX counter | NS1 inh
COc1cccc(-c2cn3nc(C)c(C)nc3n2)c1 | 167.2* | 166.9%[5.75 µM] | -21.0% | 41.3* | -4.3%
O=C(Nc1cccc(-c2cn3ccccc3n2)c1)c1ccccc1 | 56.7* | 53.1% | u | 34.1* | x
COc1ccc2c(c1)c1c(C)c3cnccc3c(C)c1n2CCCN | x | x | x | x | -0.1%
O=C(CCCCCN1C(=O)C2C3C=CC(C3)C2C1=O)Nc1nccs1 (configuration not stated) | 18.3 | 2.33µM* | x | -5.0 | 0.7%
COC(=O)[C@@H](Cc1c[nH]c2ccccc12)NC(=O)CCC(=O)c1ccc(Br)cc1 | 16.1 | 27.2% | 9.6% | 6.9 | -36.7%
CN(C(=O)c1ccccc1-c1ccccc1C(=O)O)c1ccccc1 | -1.7 | u | -2.1% | -4.5 | -5.9%
N/C(=N\OC(=O)CCC1CCCC1)c1ccncc1 | 79.9 | u | -1.3% | 19.7* | 2.5%
COc1ccc(NC(=O)c2nn(C)c(C(=O)Nc3ccc(OC)cc3)c2[N+](=O)[O-])cc1 | x | u | 6.9% | -3.8 | 11.2%
CC(=O)Nc1ccc(OC(=O)c2cc3cc(Br)ccc3oc2=O)cc1 | 2.7 | 4.15µM* | 4.4% | 0.8 | 0.0%
c1cc2cc(-c3c(-c4ccc5c(c4)OCO5)noc3-c3ccsc3)ccc2[nH]1 | 49.9* | -97.7% | 90.7% | 39.3* | 8.1%
CC(=O)c1c(C)[nH]c(C(=O)Nc2cccc(S(=O)(=O)N(C)c3ccccc3)c2)c1C | 2.4 | u | u | -5.0 | x
N/C(=N\OS(=O)(=O)c1ccccc1)c1ccccn1 | -5.3 | -13.6% | 0.6% | 0.4 | -0.1%
c1c2c(cc3sc(N4CCOCC4)nc13)OCCO2 | 48.4 | u | -4.7% | 14.3* | -3.9%
CCCn1c(SCC(=O)N2c3ccccc3CC2C)nnc1-c1ccco1 (configuration not stated) | -2.6 | u | 11.7µM* | -2.2 | -8.6%
COc1cccc(C2C(C#N)=C(N)N(N(C)C)C3=C2C(=O)CCC3)c1 (configuration not stated) | 10.9 | -25.2% | 0.0% | 2.4 | 6.1%
CC1Cc2ccccc2N1C(=O)CSc1nnc(Cc2ccccc2)n1CCc1ccccc1 (configuration not stated) | -17.6 | u | x | -6.3 | 20.5%
NC(=O)[C@@H]1CSSCCC(=O)N[C@@H](CCCCN=C(N)N)C(=O)NCC(=O)N[C@@H](CC(=O)O)C(=O)N[C@@H](Cc2c[nH]c3ccccc23)C(=O)N2CCC[C@H]2C(=O)N1 | x | 6.8% | 0.7% | x | x
Cc1cccn2cc(-c3ccccc3)nc12 | 63.6* | u | 386.4% | 51.6* | -11.6%
COc1ccccc1N1CCN(/N=C/c2ccc(Cl)c([N+](=O)[O-])c2)CC1 | 43.4* | 335.9% | 63.8% | 54.8* | -15.9%
Cn1c(C(=O)O)c(C=O)c2ccccc21 | -16.8 | 10.4µM* | 5.4% | -5.0 | x
CCOC(=O)/C=C1\CN(CCC(C)C)S(=O)(=O)c2ccccc21 | -10.9 | 14.7µM* | u | -2.6 | 0.3%
O=C(CCn1cnnn1)Nc1cccc(F)c1 | 15.2 | u | 4.2% | 1.5 | x
CN1C(=O)CC(c2cn(Cc3ccccc3)c3ccccc23)C1=O (configuration not stated) | 14.2 | 2.62µM* | u | -4.5 | 8.3%
CCn1nc(C)c(Oc2ccccc2O)c1C | -5.7 | 11.7µM* | -1.5% | 6.2 | -3.7%
COc1ccc(N(C=O)C(=S)SC)cc1 | -8.5 | 22.8% | -18.8% | -3.2 | 0.1%
CCOC(=O)C1(CCc2ccccc2)CCN(C(=O)C2CCOCC2)CC1 | -4.5 | u | -7.6% | 8.4 | 1.1%
CC(=O)Nc1ccc(S(=O)(=O)NC(=O)C23CC4CC(CC(C4)C2)C3)cc1 | -9.7 | 0.928µM* | x | -2.8 | 0.5%
COC(=O)C(=C/C(C)=C/c1cccnc1)C(=O)OC | -7.3 | 15.6% | u | -5.4 | -33.8%
COc1ccccc1S(=O)(=O)N1CCN(S(=O)(=O)c2ccccc2C#N)CC1 | -5.1 | -18.3% | -21.1% | -1.5 | 3.5%
COc1ccccc1-c1cc(C(F)(F)F)nc(N2CCN(c3ccccc3)CC2)n1 | -5.0 | u | 18.2% | 0.7 | -3.3%
